# Experimental data published in PubChem BioAssay (NCI).
# This is part of a sample that, as a whole, favours compounds with a hit. Of some 83,000 tested, about 20% had one in any assay.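 For each line, cells grew in 96-well plates with the test compound present at a single concentration for 48 hours.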 Values without a mark were called inactive. Active and inactive are the calls of the source. Rule for the calls: active = growth percent below 10; inactive = the rest.
# Tests used:
# Experiment in all cases: NCI-60 one-dose screen, 48 h (100 = growth as untreated, 0 = no growth, -100 = all killed)
# Conditions in all cases: 10 µM unless noted
# [1] = tested on: NCI-H23 lung
# [2] = tested on: NCI-H226 lung
# [3] = tested on: NCI-H322M lung
# [4] = tested on: HOP-62 NSCLC
# [5] = tested on: NCI-H460 lung
# [6] = tested on: NCI-H522 lung
# [7] = tested on: 786-0 renal
# [8] = tested on: COLO 205 colon
# [9] = tested on: DU-145 prostate
# [10] = tested on: K-562 leukemia
# [11] = tested on: MALME-3M melanoma
# [12] = tested on: MDA-MB-231 breast
# [13] = tested on: RXF 393 renal
# [14] = tested on: SF-268 CNS
# [15] = tested on: SF-295 CNS
# [16] = tested on: SF-539 CNS
# [17] = tested on: UACC-257 melanoma
# [18] = tested on: M14 melanoma
# [19] = tested on: HCT-15 colon
# [20] = tested on: A549/ATCC NSCLC
Compound,growth [1],growth [2],growth [3],growth [4],growth [5],growth [6],growth [7],growth [8],growth [9],growth [10],growth [11],growth [12],growth [13],growth [14],growth [15],growth [16],growth [17],growth [18],growth [19],growth [20]
Cc1c(C)c(N2C(=O)C=CC2=O)c(C)c(C)c1N1C(=O)C=CC1=O,96.3%,108%,112%,91.6%,115%,-49.4% (active),93.2%,78.7%,104%,77.8%,126%,114%,54.7%,110%,109%,114%,75.6%,86.5%,117%,
COc1cc2cn3c4ccc(O)cc4nc(N)c3c2cc1OC,0.98% (active),25.7%,28.7%,11.9%,1.19% (active),-39.4% (active),6.11% (active),,,,31.2%,61.6%,9.93% (active),20.8%,9.44% (active),-18.3% (active),6.97% (active),-9.75% (active),31.4%,18.4%
COc1ccc2c(c1)nc(N)c1c3cc(OC)c(OC)cc3cn21,56.1%,78.2%,84.6%,76.9%,20.5%,-8.03% (active),43.1%,,,,71.3%,83.8%,46.3%,55.1%,31%,78.6%,94.8%,31.6%,30.4%,43.8%
Cc1cc(Cl)ccc1Nc1nc(C(F)(F)F)ccc1C(=O)NCC(=O)N/N=C/c1c(Cl)cccc1Cl,74.6%,89.5%,80.9%,102%,80.7%,75.8%,94.9%,87.3%,49.9%,50.2%,92.2%,61.6%,107%,31%,54.2%,79.4%,149%,75.8%,60.8%,
CCN(CC)CCOc1ccccc1-n1c(C)ccc1-c1ccccc1,102%,92%,80.1%,106%,44.2%,101%,,70.3%,103%,-48.1% (active),89%,102%,84.6%,78.5%,93%,92.7%,100%,,,88.2%
O=NC1CC=CCC1c1ccccc1 (stereo not given),106%,105%,118%,98.7%,112%,109%,106%,117%,124%,105%,114%,101%,116%,104%,122%,98.5%,105%,105%,104%,
COC1CC2CCC(C)C(O)(O2)C(=O)C(=O)N2CCCCC2C(=O)OC(C(C)CC2CCC(O)C(OC)C2)CC(=O)C(C)C=C(C)C(O)C(OC)C(=O)C(C)CC(C)/C=C/C=C/C=C1C (stereo not given),49.2%,48.6%,39.4%,51.3%,43.1%,42.7%,43%,64.7%,42%,70.4%,21.1%,52.4%,20.4%,57.2%,16.6%,35.8%,50.8%,48.5%,46.2%,
Cn1cc(-c2nc(-c3c[nH]c4ncccc34)cs2)c2cccnc21,63.1%,70%,64.3%,68.2%,46.6%,46.5%,60.6%,,,,84.8%,47.6%,54.6%,91.5%,71.1%,69.1%,105%,42.5%,43.6%,69.6%
Cn1cc(-c2csc(-c3cn(C)c4ncccc34)n2)c2cc(Br)cnc21,82%,101%,104%,100%,95.4%,98.7%,93.8%,,,,107%,61.9%,81.2%,105%,82.1%,109%,96.2%,80.7%,81.1%,87%
O=C(Nc1ccc(Cl)cc1)Nc1ccc(Oc2nncc3ccccc23)cc1,0.498% (active),-54.5% (active),60.9%,12.9%,21.5%,-46.3% (active),,11.9%,11.2%,5.58% (active),0.777% (active),-25.2% (active),-91.2% (active),12.6%,40.7%,-76.5% (active),34.4%,7.3% (active),2.76% (active),40%
CC1SC(c2c(Cl)cccc2Cl)N(NC(=O)c2[nH]c3ccc(F)cc3c2-c2ccccc2)C1=O (stereo not given),48%,58.5%,4.84% (active),-44.6% (active),8.08% (active),69%,33.8%,35.1%,24.1%,71.6%,1.97% (active),0.445% (active),26.5%,44.3%,6.65% (active),71.5%,93.9%,62.8%,65.1%,
Cn1cc(-c2csc(-c3c[nH]c4ncccc34)n2)c2cc(Br)cnc21,31.6%,49%,59.9%,-19.7% (active),7.22% (active),-2.08% (active),20%,,,,32.8%,-1.21% (active),26.1%,64.8%,-1.78% (active),70.1%,57.1%,35.2%,66.8%,5.11% (active)
O=C1NC(=O)/C(=C\c2ccccc2)C2=C1CCCC2,-44.7% (active),92.3%,107%,119%,85.5%,-87.4% (active),61.7%,-63.2% (active),25.7%,-37.8% (active),50.6%,92.1%,13.3%,39.4%,88.2%,27.4%,-64.6% (active),36.4%,20.9%,
COc1cc(NC(=O)c2cc3ccccc3cc2O)c(OC)cc1Cl,-19.3% (active),13.5%,-3.14% (active),-29.6% (active),3.33% (active),-30.1% (active),-5.13% (active),41.6%,25.6%,-2.3% (active),-23.7% (active),18.5%,20.9%,27.3%,8.57% (active),7.7% (active),-22.2% (active),4.56% (active),13.8%,
O=C(NN(C(=O)c1ccccc1)c1cccs1)c1ccccc1,103%,99.8%,94%,97%,116%,91.3%,100%,106%,123%,109%,97.3%,93.4%,115%,112%,116%,110%,139%,101%,101%,
CCCCCCCCCCCCNc1ncnc2[nH]ncc12,51.1%,72.9%,99.3%,93.4%,79.2%,76.1%,,95.4%,85.9%,48.7%,84.7%,68.6%,96.4%,84%,54.8%,77%,50.2%,,84.9%,71.1%
CN(CC(=O)N(Cc1ccc(C2CCCCC2)cc1)c1ccc(C(=O)O)cc1)S(=O)(=O)c1c(F)c(F)c(F)c(F)c1F,-19.9% (active),97.4%,86.4%,60.6%,96%,44.7%,,12.9%,-18% (active),1.31% (active),62%,-28.7% (active),-87.3% (active),67.5%,108%,99.2%,31.6%,19.9%,-46.1% (active),100%
